Assay outcomes: PubChem, several laboratories
D1 allo mod – allosteric modulators of human D1 dopamine receptor; P21728; HEK293 D1, CRE-luciferase, dopamine EC30 potentiation; actives deviate in either direction; B-score at 10 µM; 58,000 tested, 5.9% active; AID 641;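 active means luminescence count or its row- and column-corrected plate score outside the 99.7% band of the plate's sample wells, on either side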
FXIIa inh mix – factor XIIa (human) inhibition, mixture screen | 62,000 tested, 0.2% active | inhibition, % at 5 µM | P00748 | AID 684 | purified FXIIa, fluorogenic substrate, pooled mixtures;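 further: 0% = enzyme without compound and 100% = no enzyme blank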
Target sequence (P00748 20-372 limits assumed): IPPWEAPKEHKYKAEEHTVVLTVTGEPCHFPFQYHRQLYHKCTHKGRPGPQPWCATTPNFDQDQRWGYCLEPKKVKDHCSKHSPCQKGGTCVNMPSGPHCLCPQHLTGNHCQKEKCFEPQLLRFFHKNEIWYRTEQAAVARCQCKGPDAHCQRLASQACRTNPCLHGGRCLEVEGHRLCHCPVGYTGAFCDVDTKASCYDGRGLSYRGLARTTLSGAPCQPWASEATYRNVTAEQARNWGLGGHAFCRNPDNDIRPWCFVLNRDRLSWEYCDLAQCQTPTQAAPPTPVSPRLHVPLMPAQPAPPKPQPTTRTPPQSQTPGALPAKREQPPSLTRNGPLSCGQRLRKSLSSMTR
Target sequence (P00748 373-615 limits assumed): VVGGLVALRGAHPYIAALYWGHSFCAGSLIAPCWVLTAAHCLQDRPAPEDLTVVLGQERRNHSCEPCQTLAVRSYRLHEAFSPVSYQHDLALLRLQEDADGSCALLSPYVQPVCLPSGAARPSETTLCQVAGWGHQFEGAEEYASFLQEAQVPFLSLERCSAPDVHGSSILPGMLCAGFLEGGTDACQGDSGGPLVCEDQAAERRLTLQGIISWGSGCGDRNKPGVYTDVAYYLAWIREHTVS
DAT uptake mod – changed human dopamine transporter uptake under cocaine IC80; Q01959; LLC-PK1 hDAT cells, [14C]-dopamine uptake with cocaine IC80; actives deviate in either direction; B-score at 10 µM; 110,000 tested, 1.3% active; AID 449768;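 active means Z score or B-score, a plate-position-corrected score, falls beyond the plate's 99.7% confidence bounds, in either direction; inactive means both scores lie inside the 99.7% bounds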;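 further: scored against the spread of the other compound wells on the same plate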
M1 ag – M1 muscarinic receptor agonism; AID 626; CHO-M1 cells, Fluo-4 calcium fluorescence, agonist mode; stronger effect = higher value; B-score at 10 µM; 64,000 tested, 3% active;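 active means fluorescence rise, raw or as B-score row- and column-corrected plate score, outside the 99.7% band of its plate's samples, either direction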
FXIa inh mix – inhibitors of human coagulation factor XIa, pooled mixtures | purified FXIa, fluorogenic substrate | inhibition, % at 5 µM | 62,000 tested, 0.19% active | AID 680;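 further: each value is inhibition by a whole ten-compound pool holding the compound; 0% = enzyme with no mixture and 100% = wells lacking enzyme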
M1 antagonist – M1 muscarinic receptor (rat) antagonism. CHO-M1 cells, Fluo-4 calcium, ACh EC80 antagonist mode; stronger effect = lower value. AID 628. P08482. 64,000 tested, 3.4% active. B-score at 10 µM;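 active means calcium fluorescence response, raw or row-and-column corrected B-score, differing from the plate sample mean either way at a set confidence level, mostly lower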
Active calls of the source: *; . = not tested or not shown. An excerpt weighted towards active compounds, which were near 7.4% of everything screened. Unless noted, no stated cut-off is given here; in the data, active means inhibition above about 20% (passing the limit was not always enough); inactive means the rest.

SMILES	D1 allo mod	FXIIa inh mix	DAT uptake mod	M1 ag	FXIa inh mix	M1 antagonist
CCCN1CCN(S(=O)(=O)c2ccc(OC)c(Br)c2)CC1	.	.	1.2	.	.	.
CCOC(=O)C(CO)(NC(C)=O)C(=O)OCC	0.16	3	0.32	-0.33	1	1.3*
COc1ccc2c(=O)cc(C(F)(F)C(F)(F)F)oc2c1	1.4	5	-0.28	-0.003	-7	0.016
Cc1oc(CC(C)C)cc1C(=O)Nc1cccc2ccccc12	.	.	-6.9*	.	.	.
CCc1nnc(NC(=O)c2ccc(-c3cccc(C(F)(F)F)c3)o2)s1	-0.71	-13	-7.6*	-0.2	6	-0.05
O=C1CN(CC(=O)N2CCOCC2)c2ccccc2O1	.	22*	0.11	-0.42	9	1.1
CC(C)(C)n1ncc2c(=O)n(CC(=O)NCc3ccccc3)cnc21	-5.4*	0	-0.97	0.86	6	0.97
CCCCS(=O)(=O)/C=C\C=C/S(=O)(=O)CCCC	-2.4*	12	.	0.26	4	0.46
CCOC(=O)C1CCCN(C/C(O)=C(\C#N)c2nc(-c3ccccc3)cs2)C1 (stereo not given)	-0.13	5	0.03	11*	-1	-0.21
S=C(Nc1ccccc1)N1CCCCCC1	.	.	-8.4*	.	.	.
O=C(c1nsc(Cl)c1Cl)N1CCCCC1	0.3	3	0.077	-0.53	-2	-0.18
Cc1ccc(-c2nnc(COc3cccc(-n4cnnn4)c3)o2)cc1	.	5	-11*	0.16	2	-0.75
CCCn1c(=O)c2ccccc2n2c(SCc3cc(=O)n4ccsc4n3)nnc12	2.5	4	.	0.049	1	-0.18
CCC1CCCCN1Cc1ccc(OC)c(OC)c1 (stereo not given)	-1.6	13	-1	0.096	-1	0.16
CCC(C)C1NC(=S)N(C2CCCCC2)C1=O (stereo not given)	.	.	0.48	.	.	.
O=C1c2ccccc2C(Nc2ccc3c(c2)OCCO3)N1c1ccccn1 (stereo not given)	0.087	13	-0.23	-0.59	6	0.056
Cc1cccc(-c2c3c(=O)n(C)c(=O)n(C)c3c3c(C)cc(C)nn23)c1	3.6*	4	.	0.18	8	0.53
Cc1ccc(S(=O)(=O)N2CCCC(C(=O)N(Cc3cccs3)C3CC3)C2)cc1 (stereo not given)	.	4	-0.28	0.1	2	0.32
Cc1cccc(OCCNc2nc3c(c(=O)n(C)c(=O)n3C)n2C)c1	-0.33	-21	0.7	-0.013	-3	1.1
Cc1nc(N2CCN(C)CC2)[nH]c(=O)c1Cc1cccc2ccccc12	-2.9	5	2.5*	-1.5	-7	-0.15
CCC(C)NC(=O)c1ccc(CSc2nc3ccncc3n2Cc2ccc(F)cc2)cc1 (stereo not given)	.	.	-1.2	.	.	.
CCc1[nH]nc2c1C1(CCOC1C)C(C#N)=C(N)O2 (stereo not given)	0.082	-10	-0.5	-0.093	0	0.21
N#C/C(=C(/O)CSc1ccccc1C(=O)O)c1nc2ccccc2s1	.	.	0.23	.	.	.
COc1ccccc1N1CCN(c2ccc(-c3ccccc3)nn2)CC1	-5.4*	8	-0.22	-0.55	2	-0.62
COc1cc2nc(N(C)C)nc(N)c2cc1OC	-4.6*	9	-0.6	-0.49	-1	0.96
SMILES	D1 allo mod	FXIIa inh mix	DAT uptake mod	M1 ag	FXIa inh mix	M1 antagonist
Cc1nc2ccc(S(=O)(=O)NC(C(=O)NCc3ccc4c(c3)OCO4)C(C)C)cc2s1 (stereo not given)	.	.	-1.1	.	.	.
Cc1ccc(-c2nc(-c3ccccn3)no2)cc1	-7.6*	2	2.2	0.36	8	-0.59
CCC(C)NC(=O)COc1ccc(S(=O)(=O)N2CCOCC2)cc1 (stereo not given)	.	-15	-1	0.11	5	0.97
Cc1ccc(NCc2nnc(SCCN3CCCCC3)n2CC2CCCO2)cc1Cl (stereo not given)	2.3	9	2.4*	0.2	10	-1
Cn1nnc(NCc2cc(Br)ccc2OCc2cccs2)n1	0.29	8	9.8*	-0.2	10	-0.33
CCOc1ccc(N(C(C)C(=O)NC(C)CC)S(C)(=O)=O)cc1 (stereo not given)	.	.	-0.28	.	.	.
CCC(c1nnc(SCC(=O)NCCc2ccc(Cl)cc2Cl)o1)N(C)C (stereo not given)	-0.0043	-12	0.9	0.19	-2	-1
O=C(O)[C@H]1CCC(=O)N1Cc1ccco1	.	.	-0.21	.	.	.
O=C(Nc1scc(-c2ccc(F)cc2)c1C(=O)O)c1ccco1	-0.68	-3	0.96	-0.022	0	0.72
Cc1onc(-c2c(F)cccc2Cl)c1C(=O)NCc1ccccn1	-4.2*	-4	0.0019	-0.51	12	0.52
CCOC(=O)n1c(SCC(N)=O)nc2ccccc21	.	.	1.2	.	.	.
c1ccc(-c2ccc(-c3ccccn3)nn2)nc1	-8.7*	6	.	-0.29	0	-0.65
CCOC(=O)c1sc2nc(NC(=O)C3CCCCC3)sc2c1C	0.93	-3	-0.46	1.7	1	-0.75
COc1ccc(N2CCN(C(=O)c3cccc(Cn4cc(Cl)cn4)c3)CC2)cc1	-0.43	.	0.78	-1.6	.	-0.3
Clc1ccc(-c2nnc(-c3ccccc3)o2)c(Cl)c1	-1.1	5	0.27	-0.35	-12	0.23
Cc1ccccc1Oc1ccc(S(=O)(=O)NCCC(=O)O)cc1	0.022	2	1.5	0.32	6	0.12
CN1C(=S)SC(/[N+]([O-])=C/c2cccnc2)C1(C)C (stereo not given)	-6*	-8	-1	0.027	4	-0.5
COc1cccc(-c2nnc(-c3ccc(C(F)(F)F)cc3)o2)c1OC	.	.	-1.7	.	.	.
CCSc1nnc2n(-c3ccc(OC)cc3)c(=O)c3c4c(sc3n12)CCCC4	.	.	-8*	.	.	.
Cc1cccc(N2CCN(C(c3cccs3)c3nnnn3C(C)(C)C)CC2)c1C (stereo not given)	.	2	0.14	0.18	3	1
CCOc1cc(/C=C(/C#N)C(=O)Nc2ccc(O)cc2)cc(Br)c1O	.	.	-3.4*	.	.	.
COc1ccc(CNC(=O)c2cc(-c3cccs3)on2)cc1	-0.02	6	0.27	-0.12	2	-0.0029
O=C(NCCc1ccccc1)c1noc2c1CCc1ccccc1-2	-1.2	8	-0.033	.	36*	.
CCOC(=O)c1cc(-c2ccco2)nc2c1c(C)nn2CCC#N	0.46	11	-0.84	0.37	6	1.1*
COc1ccc2nc(NC(=O)c3cc(C)oc3C)sc2c1	.	.	0.79	.	.	.
SMILES	D1 allo mod	FXIIa inh mix	DAT uptake mod	M1 ag	FXIa inh mix	M1 antagonist
CC(C)COc1ccc(-c2nnc(-c3ccco3)o2)cc1	-5.5*	12	0.57	.	-36	.
COC(=O)c1ccc2c(c1)C(C)(C)C(/C=C/c1ccccc1O)=[N+]2C	.	.	-3.6*	.	.	.
O=c1cc[nH]c2cccc(Cc3ccccc3)c12	-0.48	3	-1.5	-0.73	7	0.54
O=C(NC(NC(=S)Nc1ccc(Cl)c(Cl)c1)C(Cl)(Cl)Cl)c1ccco1 (stereo not given)	.	.	-3.8*	.	.	.
CC1CCN(CC(O)COc2ccc(F)cc2)CC1 (stereo not given)	-5.6*	-2	-0.32	-0.053	6	-0.46
c1ccc(-c2noc(-c3cccc4ccccc34)n2)nc1	-2.8*	2	0.87	-0.47	1	0.49
O=C(O)C(Cc1ccccc1)N1C(=O)/C(=C/c2cccc3ccccc23)SC1=S (stereo not given)	.	.	-2.7*	.	.	.
